Measured values: publication PMC4336329 (PLoS ONE, 2015)
Screen size: about 310,000 compounds; about 14,000 (4.5%) showed an effect of 50% or more. The effect is printed as a negative number. Only a selection was taken, and strong results are over-represented in it overall.

What follows are compounds tested against human ether-à-go-go-related gene (hERG) potassium channel (human, UniProt Q12809) (assay: primary screen, population patch clamp on CHO cells stably expressing hERG; higher = less effect of the substance).
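Note: peak tail current of the secondary pulse compared with the same well before compound.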

Sequence of human ether-à-go-go-related gene (hERG) potassium channel (Q12809 whole entry, looked up): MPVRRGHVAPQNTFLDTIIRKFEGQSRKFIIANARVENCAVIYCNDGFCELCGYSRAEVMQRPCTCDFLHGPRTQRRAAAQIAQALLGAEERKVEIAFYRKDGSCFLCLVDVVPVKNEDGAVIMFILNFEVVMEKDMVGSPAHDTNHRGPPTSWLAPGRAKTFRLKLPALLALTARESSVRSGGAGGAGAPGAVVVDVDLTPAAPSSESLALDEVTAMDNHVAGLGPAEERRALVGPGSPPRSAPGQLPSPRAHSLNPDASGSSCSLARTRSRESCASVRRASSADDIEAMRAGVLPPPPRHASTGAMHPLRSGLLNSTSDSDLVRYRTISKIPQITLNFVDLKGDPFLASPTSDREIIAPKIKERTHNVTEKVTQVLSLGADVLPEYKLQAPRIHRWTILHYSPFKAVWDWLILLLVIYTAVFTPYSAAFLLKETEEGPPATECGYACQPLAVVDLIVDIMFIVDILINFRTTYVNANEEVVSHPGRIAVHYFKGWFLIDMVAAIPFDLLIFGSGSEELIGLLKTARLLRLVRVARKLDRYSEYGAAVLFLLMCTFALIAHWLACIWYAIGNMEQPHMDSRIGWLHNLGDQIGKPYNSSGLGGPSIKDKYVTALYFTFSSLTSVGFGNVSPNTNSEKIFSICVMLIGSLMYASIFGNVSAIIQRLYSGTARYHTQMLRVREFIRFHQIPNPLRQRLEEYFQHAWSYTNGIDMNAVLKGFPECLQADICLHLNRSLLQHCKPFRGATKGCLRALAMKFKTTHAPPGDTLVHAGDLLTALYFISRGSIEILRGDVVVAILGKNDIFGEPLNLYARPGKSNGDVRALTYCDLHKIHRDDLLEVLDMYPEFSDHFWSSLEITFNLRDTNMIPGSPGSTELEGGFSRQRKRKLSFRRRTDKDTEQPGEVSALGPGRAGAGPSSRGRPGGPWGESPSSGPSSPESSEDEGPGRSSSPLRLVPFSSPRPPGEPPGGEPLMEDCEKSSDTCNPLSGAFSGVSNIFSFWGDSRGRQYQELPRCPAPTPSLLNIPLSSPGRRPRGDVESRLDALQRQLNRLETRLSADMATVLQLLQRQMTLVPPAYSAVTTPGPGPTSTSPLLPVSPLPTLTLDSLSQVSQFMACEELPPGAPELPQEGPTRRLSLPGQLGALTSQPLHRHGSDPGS

First: O=C(CC1(c2ccc(Cl)cc2)C2CC3CC(C2)CC1C3)NCCO (stereo not shown)
Second: O=C(/C=C/c1ccc(Cl)cc1)NC(=S)N1C[C@H]2C[C@H](C1)c1cccc(=O)n1C2
The “hERG current change (%, negative = inhibition) at 10uM” value of the first is higher: -7.17% for the first, -53.1% for the second.

Compared with `O=C(COC(=O)c1cccc(-n2cnnn2)c1)c1ccccc1`, `Cc1cccc(-n2nnc(C(=O)NCc3ccccn3)c2N)c1` is higher in “hERG current change (%, negative = inhibition) at 10uM” value: -4.63% for the first, 0.598% for the second.

Going from `OCc1ccccc1SSc1ccccc1CO` to `OCCN(Cc1ccccc1)Cc1ccc(Cl)cc1Cl`, the “hERG current change (%, negative = inhibition) at 10uM” value falls from 14.5% to -14%.

Going from `COc1ccc2[nH]c(C)c(CCN3C(=O)OC(C)(C)C3(C)O)c2c1` (stereo not shown) to `COc1ccc(-c2[nH]ncc2CN2CCN(C(=O)c3cccs3)CC2)c(F)c1`, the “hERG current change (%, negative = inhibition) at 10uM” value falls from 9.02% to -21.5%.

Going from `CCc1noc(C)c1C(=O)N1CCN(S(=O)(=O)c2cc(C)ccc2C)CC1` to `CC(=O)c1c(C)[nH]c(C(=O)CN2CCN(S(=O)(=O)c3ccccc3[N+](=O)[O-])CC2)c1C`, the “hERG current change (%, negative = inhibition) at 10uM” value falls from -1.66% to -6.62%.

Compared with `O=C(c1ccco1)N1CCN(S(=O)(=O)c2ccc(Oc3ccccc3)cc2)CC1`, `CCOC(=O)N1CCN(Cc2cn[nH]c2-c2ccc(-c3ccccc3)cc2)CC1` is lower in “hERG current change (%, negative = inhibition) at 10uM” value: -31.5% for the first, -54.8% for the second.

Compared with `Cc1ccc(C(=O)C(C)OC(=O)Cn2cnc3c2c(=O)n(C)c(=O)n3C)cc1` (stereo not shown), `CCN(C(=O)C(C)OC(=O)CCCNC(=O)c1ccc(Cl)cc1)c1ccccc1` (stereo not shown) is lower in “hERG current change (%, negative = inhibition) at 10uM” value: -0.153% for the first, -25.1% for the second.

Compared with `COc1ccc(Oc2ccc(C(F)(F)F)cc2NC(=O)c2ccc(F)cc2)cc1`, `COc1ccc(Oc2ccc(C(F)(F)F)cc2NC(=O)c2ccc(OC)cc2)cc1` is higher in “hERG current change (%, negative = inhibition) at 10uM” value: 6.56% for the first, 12.5% for the second.

Compared with `N#Cc1ccc(Oc2ccc(C(F)(F)F)cc2NC(=O)c2ccc(F)cc2)cc1`, `COc1ccc(OCc2cccc(C(=O)NN)c2)cc1` is higher in “hERG current change (%, negative = inhibition) at 10uM” value: -70.2% for the first, 2.35% for the second.

First: CCCCC(CC(C)O)c1n[nH]c(=S)n1-c1ccccc1 (stereo not shown)
Second: S=c1[nH]nc(COc2ccccc2)n1/N=C/C=C/c1ccco1
The “hERG current change (%, negative = inhibition) at 10uM” value of the first is lower: 3.1% for the first, 3.42% for the second.

Going from `O=C(/C=C/c1ccccc1)NC(=S)N1C[C@H]2C[C@H](C1)c1cccc(=O)n1C2` to `O=C(/C=C/c1ccc(F)cc1)NC(=S)N1C[C@H]2C[C@H](C1)c1cccc(=O)n1C2`, the “hERG current change (%, negative = inhibition) at 10uM” value falls from -15% to -22.9%.

Compared with `COc1ccc(/C=C/C(=O)NC(=S)N2C[C@H]3C[C@H](C2)c2cccc(=O)n2C3)cc1`, `O=C(/C=C/c1ccc(Br)cc1)NC(=S)N1C[C@H]2C[C@H](C1)c1cccc(=O)n1C2` is lower in “hERG current change (%, negative = inhibition) at 10uM” value: -18.2% for the first, -57.9% for the second.

Going from `COc1ccc(/C=C/C(=O)NC(=S)N2C[C@H]3C[C@H](C2)c2cccc(=O)n2C3)cc1OC` to `COc1ccc(NC(=S)N2CCN(S(C)(=O)=O)CC2)cc1OC`, the “hERG current change (%, negative = inhibition) at 10uM” value falls from 6.67% to 4.68%.

Compared with `O=C(NCc1ccco1)Nc1ccc2snnc2c1`, `CC(NC(=O)Nc1cccc(Cl)c1)C(c1cccs1)N1CCCC1` (stereo not shown) is lower in “hERG current change (%, negative = inhibition) at 10uM” value: 2.51% for the first, -22.8% for the second.

First: CNC(=O)c1c(NC(NC(=O)c2ccco2)C(=O)c2ccc(Cl)cc2)sc2c1CCCC2 (stereo not shown)
Second: CC(OC(=O)CCCNC(=O)c1ccc(Cl)cc1)C(=O)N(C)Cc1ccccc1 (stereo not shown)
The “hERG current change (%, negative = inhibition) at 10uM” value of the first is higher: -20.3% for the first, -54.2% for the second.

Compared with `CC1=C(C(=O)Nc2ccccc2)C(c2ccc(C)o2)n2c(s/c(=C/c3ccccc3)c2=O)=N1` (stereo not shown), `O=C(Nc1cc(=O)[nH]c2nc(-c3ccccc3)nn12)c1ccccc1Cl` is lower in “hERG current change (%, negative = inhibition) at 10uM” value: 18.1% for the first, 15.3% for the second.

Compared with `COc1ccccc1NCc1ccc([N+](=O)[O-])s1`, `COc1ccc(S(=O)(=O)N2CCOC2CNC(=O)C(=O)NCc2ccccn2)cc1C` (stereo not shown) is higher in “hERG current change (%, negative = inhibition) at 10uM” value: -47.7% for the first, 11.6% for the second.

Compared with `CC1CN(C(=O)C(C)OC(=O)c2ccc3ncsc3c2)CC(C)O1` (stereo not shown), `CC(OC(=O)c1ccc2ncsc2c1)C(=O)N1CCCC1` (stereo not shown) is lower in “hERG current change (%, negative = inhibition) at 10uM” value: 20.1% for the first, -56.9% for the second.

Compared with `O=C(c1ccc2ncsc2c1)N1CCCCC1`, `Cc1cc(Cl)ccc1C(=O)C1CCCN(C(=O)c2ccc3ncccc3c2)C1` (stereo not shown) is lower in “hERG current change (%, negative = inhibition) at 10uM” value: 17.9% for the first, -29.5% for the second.

First: CCCc1nnc(SCC(=O)N2CCCC2)n1Cc1ccco1
Second: O=C(c1nc2ccccn2c1CN1CCCC(OCc2ccccc2)C1)N1CCCC1 (stereo not shown)
The “hERG current change (%, negative = inhibition) at 10uM” value of the first is higher: 1.2% for the first, -44.8% for the second.

Going from `Cc1ccc2c(c1)sc(=NC(=O)C1CC1)n2C` to `CCOC(=O)C1CCN(Cc2cn[nH]c2-c2ccc(C)cc2)CC1`, the “hERG current change (%, negative = inhibition) at 10uM” value falls from -4.01% to -51.8%.

Going from `CCOC(=O)c1cnc2ccc(C)cc2c1Sc1ccccc1C(=O)OC` to `Cc1ccc(C(=O)O/N=C(\N)Cc2cccs2)c(Cl)c1`, the “hERG current change (%, negative = inhibition) at 10uM” value rises from -2.26% to 0.558%.

Going from `CCOC(=O)C1CCN(Cc2ccccc2C)CC1` to `CCOC(=O)C1CCN(Cc2cn[nH]c2-c2ccccc2)CC1.O=C(O)C(=O)O`, the “hERG current change (%, negative = inhibition) at 10uM” value falls from 0.665% to -9.8%.

First: COc1ccc(CN2CCN(C(=O)c3cccs3)CC2)c(OC)c1OC
Second: Cc1ccc(-c2[nH]ncc2CN2CCN(C(=O)c3cccs3)CC2)cc1C
The “hERG current change (%, negative = inhibition) at 10uM” value of the first is higher: -6.53% for the first, -62.5% for the second.

First: CCOC(=O)N1CCN(Cc2cn[nH]c2-c2cc3ccccc3o2)CC1
Second: CCOC(=O)N1CCN(Cc2cn[nH]c2-c2cccc3ccccc23)CC1
The “hERG current change (%, negative = inhibition) at 10uM” value of the first is lower: -34.4% for the first, -4.57% for the second.

Compared with `Cc1sc(NC(=O)c2ccc(Br)s2)c(C(N)=O)c1C`, `Cc1sc2ncnc(SCC(=O)c3ccc(Cl)s3)c2c1C` is higher in “hERG current change (%, negative = inhibition) at 10uM” value: 17.5% for the first, 18.3% for the second.

Going from `OCCN(Cc1ccccc1)Cc1ccc(Cl)cc1` to `OCCN(Cc1ccccc1)Cc1ccc(F)c(F)c1`, the “hERG current change (%, negative = inhibition) at 10uM” value rises from -73% to -14.9%.

Going from `CCc1noc(C)c1C(=O)Nc1nc(-c2ccc(OC)cc2)cs1` to `CCc1noc(C)c1C(=O)Nc1nc(-c2ccccc2)cs1`, the “hERG current change (%, negative = inhibition) at 10uM” value falls from -6.43% to -32.6%.

Compared with `Cc1noc(C)c1C(=O)Nc1nc(-c2cccs2)cs1`, `CCc1noc(C)c1C(=O)Nc1nc(-c2cccs2)cs1` is lower in “hERG current change (%, negative = inhibition) at 10uM” value: -56.9% for the first, -57% for the second.

Compared with `Cc1ccc(-c2csc(NC(=O)c3c(C)noc3C)n2)cc1`, `Cc1noc(C)c1C(=O)Nc1nc(-c2ccccc2Cl)cs1` is higher in “hERG current change (%, negative = inhibition) at 10uM” value: -31.7% for the first, -0.869% for the second.

First: Cc1ccc(NC(=S)N2CCN(C(=O)C3CCCO3)CC2)cc1 (stereo not shown)
Second: CCCCCCNS(=O)(=O)c1ccc(NC(=O)C2CCCO2)cc1 (stereo not shown)
The “hERG current change (%, negative = inhibition) at 10uM” value of the first is higher: 17.8% for the first, -21.8% for the second.

Going from `Cc1c(N)c(C(C)(C)C)cc(C(C)(C)C)c1[N+](=O)[O-]` to `Cc1c(Br)cc(C(=O)N2CCCC2)c(C)c1C`, the “hERG current change (%, negative = inhibition) at 10uM” value falls from 0.751% to 0.525%.

Compared with `Cc1cc(NC(=O)CN2CCCCC2)no1.O=C(O)C(=O)O`, `COc1ccc(CCNC(=O)C/C(C)=N/NC(=O)C2CCCCC2)cc1OC` is lower in “hERG current change (%, negative = inhibition) at 10uM” value: 18.8% for the first, 8.79% for the second.

Compared with `Cc1ccc2ccc3cccc4ccc1c2c34`, `O=C(c1ccc(Cl)cc1)C1CCCN(Cc2cccc3cnccc23)C1` (stereo not shown) is lower in “hERG current change (%, negative = inhibition) at 10uM” value: 14% for the first, -44.8% for the second.

Compared with `CC(NC(=O)Nc1ccc([N+](=O)[O-])cc1)C(c1cccs1)N1CCCC1` (stereo not shown), `CC(NC(=O)Nc1ccccc1)C(c1cccs1)N1CCN(C)CC1` (stereo not shown) is higher in “hERG current change (%, negative = inhibition) at 10uM” value: -60.1% for the first, -17.8% for the second.

First: NC(=O)CSc1nnc(-c2ccncc2)n1-c1ccc(Cl)cc1
Second: O=C(c1ccc(Cl)cc1)C1CCCN(Cc2ccc3ncccc3c2)C1 (stereo not shown)
The “hERG current change (%, negative = inhibition) at 10uM” value of the first is higher: -21.5% for the first, -64.3% for the second.

First: O=C(c1nc2ccccn2c1CN1CCC(Cc2ccccc2)CC1)N1CCCC1
Second: Cc1cccc(OC2CCN(Cc3c(C(=O)N4CCCC4)nc4ccccn34)CC2)c1
The “hERG current change (%, negative = inhibition) at 10uM” value of the first is lower: -70.7% for the first, -59.4% for the second.

Going from `Cc1cccc(CN2CCC(Oc3ccc(C(=O)N4CCCCC4)cc3)CC2)c1` to `COC1CCN(Cc2c(C(=O)N3CCN(C4CCCCC4)CC3)nc3ccccn23)CC1`, the “hERG current change (%, negative = inhibition) at 10uM” value rises from -21.9% to 5.42%.

Going from `O=C(c1nc2ccccn2c1CN1CCN(c2ccccc2O)CC1)N1CCCC1` to `O=C(c1cccc(Cl)c1)C1CCCN(Cc2cccc3cnccc23)C1` (stereo not shown), the “hERG current change (%, negative = inhibition) at 10uM” value falls from 34.7% to -32.7%.

Going from `Cc1ccc2sc(N3CCN(C(=O)C4=COCCO4)CC3)nc2c1C` to `Cc1ccc(N2CC(C)Cn3c2nc2c3c(=O)[nH]c(=O)n2C)cc1C` (stereo not shown), the “hERG current change (%, negative = inhibition) at 10uM” value rises from -15.6% to -10.9%.

Compared with `CC1CCCC(C)N1C(=O)c1cc(F)c(F)cc1Cl` (stereo not shown), `O=C(c1ccc(Cl)cc1)C1CCCN(Cc2ccc3nonc3c2)C1` (stereo not shown) is lower in “hERG current change (%, negative = inhibition) at 10uM” value: 16.1% for the first, -34.9% for the second.

First: COc1ccc(CN(C)C(=O)CCCNC(=O)c2ccc(Cl)cc2)cc1
Second: CC(C)c1ccc(NC(=O)c2ccc(NS(C)(=O)=O)cc2)cc1
The “hERG current change (%, negative = inhibition) at 10uM” value of the first is lower: -26.6% for the first, 3.29% for the second.

Compared with `O=C(C1=C(O)C(=O)N(CCN2CCOCC2)C1c1ccc(Cl)cc1)c1cc2ccccc2o1` (stereo not shown), `O=C(c1ccc(Cl)cc1)C1CCCN(Cc2cccc3cccnc23)C1` (stereo not shown) is lower in “hERG current change (%, negative = inhibition) at 10uM” value: 10.3% for the first, -75.9% for the second.

Compared with `CCCCN(C)CCNC(=O)c1ccc2c(c1)NC(=O)C(N1CCCCC1)S2` (stereo not shown), `O=C(c1ccc(Cl)cc1)C1CCCN(Cc2cccc3ncccc23)C1` (stereo not shown) is lower in “hERG current change (%, negative = inhibition) at 10uM” value: 2.48% for the first, -52.1% for the second.
